From PubChem BioAssay (NCI)
The panel holds about 83,000 compounds, 20% with a hit somewhere; the sample as a whole holds those more often.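 Treatment: one concentration, 48 hours, 96-well format. Scoring: percent growth, with anything below 10 considered active.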 Values without a mark were called inactive. The source made the active and inactive calls.

These compounds were tested on RPMI-8226 leukemia (assay: NCI-60 one-dose screen, 48 h (100 = growth as untreated, 0 = no growth, -100 = all killed)). Conditions: 10 µM unless noted.

SMILES	growth
N=C(N)c1ccc(-c2ccc(-c3ccco3)o2)cc1F	-23.2% (active)
CCOC(=O)Cn1c(-c2nonc2NC(=O)c2ccccc2F)nc2ccccc21	40.6%
CC(C)OC1OC(OC(C)C)C(OC(C)C)OC1OC(C)C (centres undefined)	94.5%
Cc1nn(-c2ccccc2)c2nc3c(nc12)C1=NCCN1C(c1ccc(Cl)cc1)N3 (centres undefined)	45.6%
COc1ccc(-c2ccc(-c3ccc(C(=N)N)s3)s2)cc1	-57.5% (active)
N=C(N)c1ccc(-c2ccc(-c3cccs3)s2)cc1F	-48.1% (active)
CCCCCCCCCCCCCCCC1=NCCN1	40.8%
CCS(=O)(=O)Nc1cccc(Nc2c3cccc(C)c3nc3c(C)cccc23)c1OC	15.8%
N/C(=N\O)c1ncc(-c2ccc(C(F)(F)F)cc2)c(NC2CCCCCC2)n1	-35.7% [100 µM] (active)
COc1cc(/C=C/c2cc(/C=C/c3ccc(O)c(OC)c3)n(C(=O)Nc3ccc(F)c(Cl)c3)n2)ccc1O	-11.3% (active)
Cc1cc(Nc2c3ccccc3nc3ccccc23)ccc1NS(C)(=O)=O	31.2%
O=C(CC(=O)c1ccccc1F)Nc1ccc([N+](=O)[O-])cc1	68.4%
COc1cc2ccc(C(C)=O)cc2cc1OC	105%
Cc1ccccc1Nc1n[nH]c(Cc2ccccc2)n1	93.8%
CNC1=C([N+](=O)[O-])C(c2ccccc2O)C(C#N)=C(c2cccs2)O1 (centres undefined)	100%
CCN(C(=O)CCl)C(C)(C)C(SSSC(c1ccc(Cl)cc1)C(C)(C)N(CC)C(=O)CCl)c1ccc(Cl)cc1 (centres undefined)	51.7%

SMILES	growth
COc1cc2c(cc1OC)-c1cc(OC)c(OC)cc1C(CN(C)C)C2 (centres undefined)	67.7% [100 µM]
CCCCOC(=O)c1cc(O)c(O)c(O)c1	59.2%
FC(F)(F)c1cc(-c2nnc3n2N=C(Cl)CS3)cc(C(F)(F)F)c1	95.6%
COc1cc2ncnc(Nc3ccc(S(=O)(=O)Nc4cc(C)on4)cc3)c2cc1OCCCN1CCN(c2ccc([N+](=O)[O-])cc2)CC1	109%
O=C1c2cccc3cccc(c23)C(=O)N1CCCCCCCCCCN1C(=O)c2cccc3cccc(c23)C1=O	108%
C=C(c1ccc(C(=O)NCCCn2ccnc2)cc1)c1cc2c(cc1C)C(C)(C)CCC2(C)C	22.7%
O=[N+]([O-])c1ccc(Sc2nc(Cl)nc(NC3CCCC3)n2)cc1	-7.18% [100 µM] (active)
CC(C)(C)c1cc(C[P+](c2ccccc2)(c2ccccc2)c2ccccc2)cc(C(C)(C)C)c1O	-35% (active)
N#Cc1ccc(-c2ccc(-c3cccs3)o2)cc1F	70.7%
Cc1cccc2nc3ccccc3c(Nc3ccc(NS(C)(=O)=O)cc3)c12	52.3%
COc1cc(OC)cc(-c2ccc(-c3ccc(C(=N)N)s3)s2)c1	-62.9% (active)
C=C1C(=O)O[C@H]2[C@H]1CC/C(COC(=O)NCc1[nH]nc3ccccc13)=C\CC[C@@]1(C)O[C@@H]21	-10.2% (active)
COC(=O)[C@H](Cc1cn(C)cn1)NC(=O)[C@H](CC(C)C)NC(=O)Nc1cc(C(F)(F)F)cc(C(F)(F)F)c1	-53.4% [100 µM] (active)
COC(=O)[C@@H](Cc1c[nH]c2ccccc12)NC(=O)/C=C/c1ccccc1	14.3%
CCOC(=O)C(CCCCC(NC(C)=O)(C(=O)OCC)C(=O)OCC)(NC(C)=O)C(=O)OCC	103%

Each compound was assayed on OVCAR-8 ovarian in the same assay as above. Conditions: 10 µM unless noted.

SMILES	growth
N=C(N)c1ccc(-c2ccc(-c3ccco3)o2)cc1F	45%
CCOC(=O)Cn1c(-c2nonc2NC(=O)c2ccccc2F)nc2ccccc21	38.8%
CC(C)OC1OC(OC(C)C)C(OC(C)C)OC1OC(C)C (centres undefined)	94.4%
Cc1nn(-c2ccccc2)c2nc3c(nc12)C1=NCCN1C(c1ccc(Cl)cc1)N3 (centres undefined)	87.5%
COc1ccc(-c2ccc(-c3ccc(C(=N)N)s3)s2)cc1	-66.9% (active)
N=C(N)c1ccc(-c2ccc(-c3cccs3)s2)cc1F	-44.4% (active)
Cc1csc(N/N=C/c2ccncc2)n1	97.7%
CCCCCCCCCCCCCCCC1=NCCN1	84.5%
CCS(=O)(=O)Nc1cccc(Nc2c3cccc(C)c3nc3c(C)cccc23)c1OC	24%
N/N=C(\C(=N\N)c1ccccc1)c1ccccc1	104%
COc1cc(/C=C/c2cc(/C=C/c3ccc(O)c(OC)c3)n(C(=O)Nc3ccc(F)c(Cl)c3)n2)ccc1O	-44% (active)
O=C(CC(=O)c1ccccc1F)Nc1ccc([N+](=O)[O-])cc1	97.4%
CCCCCCCCCCCC1=NC(C)(C)CN1CCO	78.1%
Cc1ccccc1Nc1n[nH]c(Cc2ccccc2)n1	98.1%
CNC1=C([N+](=O)[O-])C(c2ccccc2O)C(C#N)=C(c2cccs2)O1 (centres undefined)	94.2%
CCN(C(=O)CCl)C(C)(C)C(SSSC(c1ccc(Cl)cc1)C(C)(C)N(CC)C(=O)CCl)c1ccc(Cl)cc1 (centres undefined)	77.9%
CCCCOC(=O)c1cc(O)c(O)c(O)c1	68.6%
COc1cc2ncnc(Nc3ccc(S(=O)(=O)Nc4cc(C)on4)cc3)c2cc1OCCCN1CCN(c2ccc([N+](=O)[O-])cc2)CC1	104%
COc1ccc(/C=N/NC(N)=S)c(OC)n1	97.7%
O=C1c2cccc3cccc(c23)C(=O)N1CCCCCCCCCCN1C(=O)c2cccc3cccc(c23)C1=O	104%
O=C1OC(/C=C/c2ccccc2)=NC/1=C/c1ccccc1[N+](=O)[O-]	96.8%
C=C(c1ccc(C(=O)NCCCn2ccnc2)cc1)c1cc2c(cc1C)C(C)(C)CCC2(C)C	40%
O=C(NCCN1CCCCC1)n1cc(-c2ccncc2)c(-c2ccc(Cl)c(O)c2)n1	89.1%
N#Cc1ccc(-c2ccc(-c3cccs3)o2)cc1F	64.2%
Cc1cccc2nc3ccccc3c(Nc3ccc(NS(C)(=O)=O)cc3)c12	39.8%
C=C1C(=O)O[C@H]2[C@H]1CC/C(COC(=O)NCc1[nH]nc3ccccc13)=C\CC[C@@]1(C)O[C@@H]21	35.3%
COC(=O)[C@@H](Cc1c[nH]c2ccccc12)NC(=O)/C=C/c1ccccc1	25.2%
CCOC(=O)C(CCCCC(NC(C)=O)(C(=O)OCC)C(=O)OCC)(NC(C)=O)C(=O)OCC	107%
